The list is not random: actives were taken first. Their share in the collection is about 21%.
NS1 inh = qHTS Assay for Inhibitors of Influenza NS1 Protein Function; AID 2326, 2010; 270,000 compounds, 0.4% hits; Potency, µM (top dose mostly 46.1 µM), for the others: at the top dose activity, positive = more growth; note: potency is the fitted concentration of half-maximal effect; actives are rising curves; nearly all actives have a fitted effect of over 50% in size
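In this qHTS, NS1 from influenza A is expressed in budding yeast, where it slows growth. Cells are switched from glucose to 2% galactose medium (pH 6.0, -URA), treated with compound, and growth recovery is read at OD600.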
Cycloheximide cs = Cycloheximide Counterscreen for Small Molecule Inhibitors of Shiga Toxin | AID 2314, 2010 | max response, % | cell reporter, cycloheximide protein synthesis inhibition counterscreen | 300,000 compounds, 12% hits; in the data active = max response mostly above about 13%, no sharp cut-off; inactive = mostly below about 14%; note: read at 38.3 µM for the half of the compounds with a filed dose; 0% is about no effect
Pf growth 96h = Primary qHTS for delayed death inhibitors of the malarial parasite plastid, 96 hour incubation; 320,000 compounds, 6.9% hits; P. falciparum luciferase reporter growth, 96 h; AID 504834, 2011; Potency, µM (highest dose often 28.7 µM), for inactives: at the highest dose activity change, negative = inhibition, most hits filed as inhibitors; active = well fitted inhibition curve with a large enough effect; inconclusive = small, poorly fitted or top-dose-only effect, or another doubt; inactive = no such curve, though single readings can be large or run the other way; note: potency is the fitted concentration of half-maximal effect; % is set by controls: 0 for no effect and ±100 for the full control effect
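Two-generation exposure (96 h) targets delayed-death phenotype. Reporter parasites carrying integrated firefly luciferase, in red cells at 2% hematocrit and 0.05% parasitemia final, kept at 37 C, 5% CO2; luminescence loss indicates inhibition.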
Shiga inhibitor = A qHTS for Small Molecule Inhibitors of Shiga Toxin | AID 2315, 2010 | 290,000 compounds, 9.2% hits | inhibition, % at 38.7 µM | Vero cells, Shiga toxin protein synthesis inhibition reporter; in the data active = inhibition mostly above about 28%, no sharp cut-off; inactive = mostly below about 43%; note: 0% is about no effect
SARS PLP yeast = qHTS of Yeast-based Assay for SARS-CoV PLP; S. cerevisiae expressing SARS-CoV PLpro, growth rescue; Potency, µM (highest dose often 32.9 µM), for the others: at the highest dose activity, positive = growth rescue, hits mostly activators; 330,000 compounds, 0.19% hits; AID 485353, 2010; note: potency is the fitted concentration of half-maximal effect; 0% is about no effect; nearly all actives have a fitted effect of over 55% in size
Pf growth 48h = Primary qHTS for delayed death inhibitors of the malarial parasite plastid, 48 hour incubation | P. falciparum luciferase growth in erythrocytes, 48 h | Potency, µM (top dose mostly 28.7 µM), inactives show at the top dose activity change, negative = inhibition, hits mostly inhibitors | 310,000 compounds, 5.9% hits; active = well fitted inhibition curve with a large enough effect; inconclusive = small, poorly fitted or top-dose-only effect, or another doubt; inactive = no such curve, though single readings can be large or run the other way; note: potency is the fitted concentration of half-maximal effect; % is set by controls: 0 for no effect and ±100 for the full control effect
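Read-out is firefly luciferase luminescence from an integrated reporter in P. falciparum, so falling signal marks reduced parasite growth. Infected erythrocytes were at 2% hematocrit and 0.1% parasitemia (final) in Albumax-supplemented RPMI 1640.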
* marks the source's active call; other numbers are inactive results; i = inactive; ? = inconclusive; / = no result shown; + = active, no number. Unless noted, calls come from the whole dose curve.

SMILES | NS1 inh | Cycloheximide cs | Pf growth 96h | Shiga inhibitor | SARS PLP yeast | Pf growth 48h
CCOC(=O)Nc1ccc(NC(=O)c2ccccc2F)cc1 | -8% | 18* | 15% | 85* | -1% | 41%
O=C(CNC(=O)c1ccc(Cl)cc1Cl)OCCCn1c(=O)[nH]c2ccccc21 | / | / | 52% | / | 5% | 8%
C=C1c2cccc(C(F)(F)F)c2O[C@H](C(=O)OCC)[C@@H]1CCCCCC | / | 12 | / | i | / | /
CCC(=O)c1cc2c(C)cc(=O)oc2c(C)c1OC(=O)C(C)C | 1% | 1 | ? | -4 | -2% | 25%
O=C(CN1CCN(C(=O)c2ccccc2)CC1)Nc1cc(S(=O)(=O)N2CCCC2)ccc1Cl | / | / | ? | / | 3% | 10µM*
Cc1ccnc(NC(=O)c2cc(F)c(F)cc2Cl)n1 | -84% | 0 | 22% | -4 | -8% | 48%
C=CCNC(=O)C(=O)Nc1ccc2c(c1)N(S(=O)(=O)c1cccs1)CCC2 | / | / | ? | / | 0% | ?
Fc1cccc(Cl)c1Cc1noc(/C=C/c2ccccc2)n1 | -3% | 21* | 62% | 148 | -16% | 39%
CC(C(=O)Nc1ccccc1Br)c1ccc([N+](=O)[O-])cc1 (centres undefined) | 3% | -2 | 4.1µM* | -2 | ? | 13µM*
CCOC(=O)N1CCN(S(=O)(=O)c2cc(OCC(=O)NC3CCCCC3)c(C)cc2Cl)CC1 | -7% | -3 | 0.66µM* | -14 | 0% | /
Cc1ccccc1C(=O)OCC(=O)NCC1COc2ccccc2O1 (centres undefined) | / | / | 37% | / | 1% | -7%
CCSc1nnc(NC(=O)c2cc(C)oc2C)s1 | -11% | 38* | 31% | 59* | -7% | 133%
O=C(NC1CCCCC1)C1CC=CCC1C(=O)OCC(Cl)=C(Cl)Cl (centres undefined) | 3% | -3 | ? | -12 | -5% | 10%
Cc1nc(CSc2nnc(N)s2)cs1 | / | -1 | ? | 7 | -1% | 1%
CCN(CC)CCNC(=O)c1cccc(NC(=O)C(=O)c2cc(Br)ccc2NC(C)=O)c1 | / | -4 | ? | -12 | 1% | 10µM*
CC1CC2(CCCCC2)N2C(=O)C(=O)c3cccc1c32 (centres undefined) | -48% | 1 | -1% | 16 | -15% | -6%
CN(/C=C/C(=C\C=[N+](C)c1ccccc1)OCCCS(=O)(=O)[O-])c1ccccc1 | 3% | 1 | 74% | -1 | -1% | 24%
N[C@H](Cc1ccccc1)c1nn[nH]n1 | -5% | / | / | / | / | /
CC(C)CC1c2[nH]c3ccccc3c2CCN1C(=O)CCC(=O)N(C)C (centres undefined) | -5% | 18 | 6.6µM* | 44* | 0% | 1%
COc1cc2ncnc(NCc3ccc(Cl)cc3)c2cc1OC | 2% | 0 | -12% | -5 | -1% | ?
CC1(c2cccc(Br)c2)NC(=O)N(CC(=O)Nc2ccc(F)cc2)C1=O (centres undefined) | 8% | -4 | -9% | 10 | 3% | 4%
c1ccc2c(c1)[nH]c1c(N3CCCC3)ncnc12 | -10% | -1 | 2.6µM* | 29 | 2% | ?
COC(=O)CCCCCN1C(=O)/C(=C\c2ccncc2)SC1=S | -14% | -1 | ? | -14 | -4% | -1%
Cc1nn(CC(=O)N2CCC(C(N)=O)CC2)c(=O)c2nn(-c3ccccc3)c(C)c12 | 9% | -6 | -10% | 9 | 9% | 22%
O=C(CCCCCN1C(=O)c2ccccc2C1=O)NCc1ccco1 | -8% | -1 | 1µM* | -12 | 0% | /
SMILES | NS1 inh | Cycloheximide cs | Pf growth 96h | Shiga inhibitor | SARS PLP yeast | Pf growth 48h
COc1ccc(CCNC(=O)c2ccc(-c3ccc([N+](=O)[O-])cc3)o2)cc1OC | -7% | 1 | ? | 9 | 8% | -15%
O=C(COC(=O)C1=COCCO1)Nc1cc(Cl)c(Cl)cc1Cl | / | / | / | / | 1% | /
COC(=O)C(CC(=O)c1ccc(Cl)cc1)c1ccc(C)cc1 (centres undefined) | -10% | 20 | -24% | + | -40% | ?
CSC1=C(C#N)C2(CCCCC2)C(C(=O)Nc2ccccc2)=C(C)N1 | -41% | / | / | / | / | /
COc1ccc(NC(=S)N(CCc2c(C)[nH]c3ccc(C)cc23)Cc2ccco2)cc1 | 15% | -2 | ? | -14 | -11% | -10%
Cc1ccc(C(=O)NC(=S)NCC2CCCO2)cc1Br (centres undefined) | -5% | 52* | 76% | 78* | 3% | 70%
Cc1c(/C=N/Nc2ccc(C(=O)O)cc2)c2ccccc2n1C | -2% | 42* | 123% | 14 | -3% | 173%
Cc1cc(C)cc(NC(=O)COC(=O)CCc2ccc(S(=O)(=O)N3CCOCC3)cc2)c1 | / | -1 | 0% | -7 | -1% | 5%
COC(=O)c1ccc(C23CC4(C2)[C@H](CN(C)[C@@H]4c2ccccc2)C3c2ccc(C(F)(F)F)cc2)cc1 (some centres undefined) | 12% | -5 | ? | -21 | -2% | 10µM*
CC(C)c1ccc(N=C(N)N=C(N)N)cc1 | / | -1 | ? | -6 | 0% | -19%
O=C(CCc1cn2ccccc2n1)NC1CCCc2c1cnn2-c1ccccc1F (centres undefined) | -6% | 0 | 13µM* | -8 | -5% | -19%
Cc1ccc(SCC(=O)O/N=C(\N)c2ccncc2)cc1 | -44% | 37* | -8% | 41 | -8% | 8%
O=C(O)[C@H]1CCc2ccc3ccccc3c2[C@H]1c1cccc2ccccc12 | -3% | / | / | / | / | /
CN(C)S(=O)(=O)c1ccc(C(=O)N2CCCC2c2nc3ccccc3s2)cc1 (centres undefined) | -10% | -4 | ? | -1 | -17% | ?
O=C(CSCC(=O)N1CCCCC1)Nc1nc(-c2ccc(Cl)s2)cs1 | -74% | 16* | 37% | 81 | -28% | /
COc1cccc(N(CC(=O)N/N=C(\C)c2cccs2)S(C)(=O)=O)c1 | -1% | -1 | -7% | 12 | 0% | 0%
CCn1c(=O)c2c3c(sc2n2c(=S)[nH]nc12)CCC3 | 14% | -2 | 10% | -11 | -3% | /
Cc1ccccc1NC(=S)NCc1ccco1 | 0% | -3 | 0.33µM* | 11 | -3% | 8%
N/C(=N\c1nc2ccccc2o1)NC(=O)/C=C/c1ccccc1 | -1% | 0 | 30% | -7 | -1% | 13%
C[C@@H]1CN(Cc2nc(-c3ccc(Cl)cc3)no2)C[C@H](C)O1 | 0% | 13 | 10% | 32 | 1% | -11%
O=C(O)CSc1ccnc2cc(Cl)ccc12 | 8% | -1 | 5% | 11 | 0% | 29%
Nn1cnnc1SCC(=O)Nc1ccc2c(c1)OCO2 | / | 1 | 22% | -10 | -3% | 4%

Screening data as filed in PubChem.
